Active and inactive are the calls of the source. Rule for the calls: active = hit-call score of the fitted dose curve at least 0.9, where 1 is the maximum; inactive = score below 0.9.
Assay: CCTE_Mundy_HCI_Cortical_Synap_Neur_Matur_CellBodySpotCount: CCTE's Synaptogenesis and Neurite Maturation Assay in rat cortical cells for Cell Body Spot Count, Mundy Lab (AID 2284223)
Method in brief: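 Synapse number at neuronal cell bodies was quantified as synaptophysin puncta per neuron in rat cortical cultures exposed from DIV 7 to DIV 12. Values were normalised to DMSO.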

outcome, inactive:
O=C1CCC(N2C(=O)c3ccccc3C2=O)C(=O)N1 (stereo not given)
Cn1c(=O)c2c(ncn2C)n(C)c1=O
NC(=O)NO
CC[C@H]1OC(=O)[C@H](C)[C@@H](O[C@H]2C[C@@](C)(OC)[C@@H](O)[C@H](C)O2)[C@H](C)[C@@H](O[C@@H]2O[C@H](C)C[C@H](N(C)C)[C@H]2O)[C@](C)(O)C[C@@H](C)C(=O)[C@H](C)[C@@H](O)[C@]1(C)O
O=P(OC(CCl)CCl)(OC(CCl)CCl)OC(CCl)CCl

Source: PubChem BioAssay (EPA / NIEHS)
